Laboratory results as given in the supplement of paper PMC11417369.
Over roughly 25,000 sequences, “ln(normalized median fluorescence intensity)” has its median near 6.7; the highest 2% begin near 10. Many of the other results were omitted from the sample, so the highest values are more common in it than they were.

What follows are sequences tested on PfHDP1 homeodomain (GST-tagged) (assay: gcPBM binding intensity (ln(normalized median fluorescence intensity)); higher = stronger DNA binding).
Method in brief: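 Binding intensity is defined as the maximum Masliner-normalised natural-log median intensity across replicate spots for either probe orientation. It was measured on an Agilent 4 × 180k array of primer-extended double-stranded 36-bp intergenic genomic probes and negative controls, to which GST-tagged P. falciparum DNA-binding domains made in E. coli were applied for 1 h in 1× PBS with 1% milk, 0.2 mg/ml BSA, 0.5% salmon testes DNA and 0.03% Triton X-100. Detection was by Alexa488 anti-GST antibody and scanning at 488 nm.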

| Sequence | gcPBM binding intensity (ln) |
| --- | --- |
| AGGATATGCAGACACACACACATATAGATTTATATA [CACACA_site7100] | 6.6 |
| TTGAAGAATAAATATGCACACATGCATATATTTTTA [CACACA_site5840] | 9.33 |
| ATATATATTATTTCTACACACATATATATAATATGT [CACACA_site3374] | 6.9 |
| TAATAAATAAAAACATGTACATATATACATATATGT [XGTACX_site485] | 6.35 |
| ATACATGTTTTATGTGCACACAAAGTTGTTATGAGG [CACACA_site4032] | 10.8 |
| CAAAACAAAGTTGCCGCACACAGATACGCACCCAAG [CACACA_site3455] | 7.09 |
| CACCCGCACGTATTTGCACACATTGCCACGTAATTA [CACACA_site5786] | 10.7 |
| AAAAAAAAAAAAAAAGGTACAGTAAAAAATTCCTCT [XGTACX_site5947] | 6.46 |
| ATGAAAAAAAGACATGCATGTAAATATAAATTGCTT [TGCATGCA_site504] | 6.68 |
| TGATTCTAACTTATGGTGCAACATTATGGACACCGT | 10.5 |
| ATAATTATTAAGAGAACATGCAAAATATATATGTTT [TGCATGCA_site503] | 6.68 |
| ATTGTATATGTATATGCACACAATATATGTACTTAT [CACACA_site2611] | 9.66 |
| AAAATATAGGTATGCACACACATATACTTCTGTGCA [CACACA_site1409] | 10 |
| CAATAAATCGAAATCGTGCACGGACACATGCAGTAG | 10.9 |
| ACAAGTATTCCTTTTGCACACCTTTCTGCACCTTAT [CACACA_site3873] | 11.1 |
| ATATATACATATAAATGTACATAATTATTATGCACA [XGTACX_site1261] | 9.09 |
| CACACGCACAGACACACACACACACGGATATAAATA [CACACA_site6301] | 7.76 |
| AAGAAAAGCATAGATGCACACATATATATATATATA [CACACA_site8675] | 9.35 |
| ACATATGAAAAATATGCATGCAAATATTATTTAACA [TGCATGCA_site802] | 7.03 |
| CAAAAAAAGAAAGCTACACACATTTATGTGCTATAT [CACACA_site2777] | 6.72 |
| AAATAATTATTTATCACACATATGTATTTATATATA [CACACA_site4589] | 6.66 |
| AAAAAAAAAATTAATTGTACTAAAAAAATATTATAT [XGTACX_site8903] | 6.41 |
| TATTTACATTTATGTGCACACATTCCATTTGAAAGT [CACACA_site1954] | 11 |
| TATGAAATATCGTGCACACACGAATAATATAAGAAT [CACACA_site4842] | 9.21 |

| Sequence | gcPBM binding intensity (ln) |
| --- | --- |
| CGTAAATTTTTTAAAAGTACAAAAAGATACGAGAAA [XGTACX_site8722] | 6.46 |
| TGTAAATTATAACGTGCACACATATTTAAAATGAAA [CACACA_site8915] | 9.88 |
| AATATAAACAGACACACACACATATAGATTTATATT [CACACA_site7382] | 6.8 |
| ACTATATATATAAGTGCATGTTCATTATACCTAAAG [TGCATGCA_site696] | 7.49 |
| TTATAATCCATAATTGCACACAATATATTCATATTT [CACACA_site3916] | 10.1 |
| ATATATATATTTATATTTATATGTAAATATCAACGT [TGCATGCA_negctrl_site32] | 8.19 |
| TATGAATATTGCATGTGTACCTATTATCCTTTTAAA [XGTACX_site4311] | 6.95 |
| AATGTGCACACGCGTACACACAAAAAAAGAAAAAAA [CACACA_site7031] | 10.2 |
| TTCCAAAAAATTATTACACACATATGAGCACATATA [CACACA_site4543] | 9.16 |
| TATATATCAAAAATATGTACACAGAAATATATATTA [XGTACX_site6997] | 6.96 |
| GTAGTGGTTGAATATACACACATATATATATATATA [CACACA_site2651] | 9.39 |
| ATAATATATTTTTGAACACACAATATAGATTTATAT [CACACA_site7857] | 6.35 |
| AATAATAAAAAAAGTGCACACACATAATATATATAT [CACACA_site9100] | 8.79 |
| TTACAACATGAAAATGTGCACATATATATATATATA | 10.8 |
| CATATATGTTATATTTAACACACATATAAGGTACAT [CACACA_site8105] | 6.51 |
| CATATAAAAATGTGCACACACACACCCATATATATT [CACACA_site1526] | 10.5 |
| TTTTGTACAAAAATAATGCACACTATATCAAGTTTT [CACACA_site3595] | 10.4 |
| ATATATGTATGTTAGACACACATATTATAATATGTT [CACACA_site116] | 6.5 |
| AATTATTAGCGTGGTGTGCACAAAATTATGGACACA | 9.8 |
| TTGTTCTAATATATTGCACACGTAAAAATATAGGTA [CACACA_site8195] | 10.1 |
| ATATGCACTTTTTGCACACGTATGAATAACAAAATA [CACACA_site1810] | 11.2 |
| TATATATTCATAAAGTGTACATGTTTATATATATAT [XGTACX_site7585] | 8.53 |
| TTATGATAATTTTGCACACACTTAGGAAAAATTATG [CACACA_site4949] | 10.9 |
| TGCAATTTAATATGAGTGCATATATTGAGAAAATAC | 9.36 |

| Sequence | gcPBM binding intensity (ln) |
| --- | --- |
| TATTTAAAAATATATACACACATTTTATATTATTAT [CACACA_site781] | 6.32 |
| TATTCATGCATATACACACACATATATTTATATTTT [CACACA_site7786] | 7.08 |
| GTTTATTTATTTTATGTGCACATATAACAAAAAAAA | 10.7 |
| TTTCCGTATAATTTTGCACACGAATATAAATTTGAT [CACACA_site137] | 10.3 |
| AAAATCTAATATAATGCACACATAAAAAAAAAATCA [CACACA_site8871] | 10.4 |
| ATATTGACAAATATTACACACATATATATATATATA [CACACA_site4079] | 9.39 |
| TTTTTTTTTTTTTAAACATGCAAAATATATAATTTT [TGCATGCA_site633] | 6.44 |
| ATTTGATAGACACATGCACACATGCAATACTTTATT [CACACA_site5633] | 9.05 |
| TATATTTTAATTTGAAGTACTAATATTTATTTATAT [XGTACX_site7458] | 6.14 |
| TTACTTGTTTATTTTTTTTTTTTTTTTTTTTTTGTT [TGCATGCA_negctrl_site103] | 5.62 |
| GAAAATAGAAAAAGCACACATATATTTTGGAATGTA [CACACA_site551] | 6.5 |
| TATATAGATATGATAGTGCATTTTTAGAAAACATAA [GTGCAC_site9962] | 7.95 |
| ATATATATATATAGTGCACACTTAAGAATATAAAGA [CACACA_site4771] | 10.3 |
| TATAATAATAATAATAGTACGTATTATTAAAAAACT [XGTACX_site10] | 6.58 |
| TAATAAAAAAAGTGCACACACATAATATATATATAT [CACACA_site3340] | 9.23 |
| AATTGTTAATGGTACGAACACACATATAAAGATGCA [CACACA_site2043] | 6.76 |
| TTTATTAAAATATTCTCACACACCAAAATATGTATG [CACACA_site932] | 6.42 |
| AATTTTATTACTTTTACACACCTATATATCATTCAT [CACACA_site7525] | 6.91 |
| ATAATTAGTTCAATTTTTTTTTTTTTTTTTTTTTTT [CACACA_negctrl_site1371] | 6.91 |
| ATAATATTTAGGTGTGCACACAAACATACATATATA [CACACA_site9120] | 10.9 |
| TTTATCTAAATATGTGTGCACTCGTTAATTTTTTTT | 10.8 |
| AAAAAAAAATACAAAATAGCAATAAATACACAAACG [GTGCAC_negctrl_site707] | 7.12 |
| ATATTTATAAATTGCACACAAATAATAACATTATAT [CACACA_site5322] | 10.6 |
| TTAAAAAAGAATTGTGCACACACAAAAAATGTTCAT [CACACA_site1102] | 10.6 |

| Sequence | gcPBM binding intensity (ln) |
| --- | --- |
| TTTCTATATGGATTTGCACACATAAAAATGCTTATA [CACACA_site8751] | 10.2 |
| TCGTCTCAATAATTATAATAAAAAAATTCCTAAGTC [CACACA_negctrl_site338] | 6.28 |
| ATATATATATATAGTGCACACATATAAAATATATAT [CACACA_site8884] | 10.3 |
| AATTATATTTAGTATATGCACACTTTATGTTTGTTA [CACACA_site2025] | 9.36 |
| CATATATATCGTAATGCACACATGTAATTTCATAAT [CACACA_site811] | 10.7 |
| CCTATTTATATATACACACACATATATAAATAAATA [CACACA_site2991] | 6.95 |
| CATATTTATAAATATAAACACACAACATTATATGCA [CACACA_site9065] | 6.82 |
| AAAAACTTAATATTCACACATATATATATATATATA [CACACA_site5240] | 9.48 |
| AAAATATTCACGTGTACATATATATATATATATTAT [TGCATGCA_negctrl_site192] | 6.96 |
| AATATTTATGGGTGCACACAAACATACAGATATATA [CACACA_site5810] | 10.3 |
| TTTTTGAGTGCACATACACACAGACATACATTTAAA [CACACA_site5813] | 10.4 |
| AACAAATGTTAAATGTTTAAGGAGAAAATAAAGACA [CACACA_negctrl_site1163] | 6.75 |
| TATATATATATATATGTGCACATTTTATTAAAATGT | 10.2 |
| AAGAAAGGTTAAACATGTACATAAATATTTTACATA [XGTACX_site5024] | 6.28 |
| TATTTATACATACATACACACATATAGATTTATATT [CACACA_site7851] | 6.85 |
| GAAAGAAATAAAGGTGGTACATAAATAAAAACTAAG [XGTACX_site4826] | 6.97 |
| TATAAAAAAAAAAAAAGTACTAACTTAAAACAATTT [XGTACX_site7969] | 5.92 |
| ATGTCTAATTTTGATGCACACTTTTGTGCAATTAAA [CACACA_site5589] | 11 |
| TGTTGTAAATTAAAGACATGCACGTGAGAAAATATA [TGCATGCA_site285] | 11 |
| ATATTTTATTATATAGGTACACATAATTTCATGTAA [XGTACX_site415] | 6.34 |
| ACAAATAAATAAATATGTACTTAATTATATAATTGA [XGTACX_site5626] | 6.16 |
